Test results taken from PubChem BioAssay (NCI).
Compounds without any hit were thinned out: in the full panel of roughly 79,000, 15% have a hit. Cut-off read from the data, not from the text of the source: active = growth inhibition above about 70%; inactive = the rest.

Tests used:
[1] = NCI Yeast Anticancer Drug Screen. Data for the rad50 strain (AID 155);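 note: 0% = growth of vehicle-only cultures of the same strain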; details: S. cerevisiae rad50 strain growth inhibition; at 50.0 µM; stronger effect = higher value
How it was run: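 Relative growth inhibition (compound vs vehicle) was measured in yeast with a defined repair-gene alteration.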

[2] = NCI Yeast Anticancer Drug Screen. Data for the mec2-1 strain (AID 157); details: S. cerevisiae mec2-1 strain, at 50.0 µM, stronger effect = higher value
How it was run: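 mec2-1 yeast strain, carrying an alteration in DNA damage repair or cell cycle control, was exposed to compounds; growth inhibition was measured relative to vehicle-treated controls.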

[3] = NCI Yeast Anticancer Drug Screen. Data for the sgs1 mgt1 strain (AID 161);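 note: 0% = growth of cultures given vehicle only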; details: S. cerevisiae sgs1 mgt1 strain, at 50.0 µM, stronger effect = higher value
How it was run: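 Compounds are added to genetically altered yeast, and growth is compared with cultures given vehicle alone to give percent inhibition.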

[4] = NCI Yeast Anticancer Drug Screen. Data for the cln2 rad14 strain (AID 165);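 note: 0% = growth equal to vehicle treated cultures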; details: S. cerevisiae cln2 rad14 strain, at 50.0 µM, stronger effect = higher value
How it was run: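 Yeast carrying cln2 and rad14 alterations (cell cycle control and DNA damage repair) were exposed to compounds. Growth inhibition was measured against vehicle-treated controls.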

[5] = NCI Yeast Anticancer Drug Screen. Data for the bub3 strain (AID 167); details: S. cerevisiae bub3 mutant strain, at 50.0 µM, stronger effect = higher value
How it was run: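 Screening used yeast with an engineered genetic alteration affecting cell cycle control. Compound-exposed cultures were compared with vehicle cultures, and reduced growth was taken as inhibition.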

[6] = NCI Yeast Anticancer Drug Screen. Data for the mlh1 rad18 strain (AID 175); details: S. cerevisiae mlh1 rad18 strain growth inhibition; at 50.0 µM; stronger effect = higher value
How it was run: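 Growth inhibition of the yeast strain was measured after compound exposure and expressed relative to vehicle-treated controls. The strain carries defined defects in DNA damage repair.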

Measured: growth inhibition

COCC1C(COC)C2CCC1C2(Cc1ccccc1)Cc1ccccc1 (configuration not stated)
inactive: [1] 1.4% | [2] 12.4% | [3] 18.1% | [4] -45.4% | [5] 0% | [6] -7.2%

CC12CC(=O)NN=C1c1ccccc1C2 (configuration not stated)
inactive: [1] 4.35% | [2] -10.8% | [3] 18.1% | [4] 29.6% | [5] -6.8% | [6] -2.8%

CC(C)N(C(=O)C12C3C4C5C3C1(C(=O)N(C(C)C)C(C)C)C5(C#N)C42)C(C)C (configuration not stated)
inactive: [1] 22.6% | [2] 3.65% | [3] 5.6% | [4] 13.7% | [5] 13.4% | [6] 4.2%

CCOP(=O)(O)C1CC2C3CC=C4CC(O)CCC4(C)C3CCC2(C)C1C(C)=O (configuration not stated)
inactive: [1] 15.9% | [2] -3.25% | [3] -0.55% | [4] -14.4% | [5] -2% | [6] 3.5%

NNC(=O)C1=NN(c2ccccc2)C(=O)C1
inactive: [1] 39.3% | [2] 12.8% | [3] 33.6% | [4] -12.9% | [5] 36.8% | [6] 42.1%

O=c1[nH]c2cc(Cl)ccc2nc1/C=C(\O)c1ccco1
inactive: [1] 7.55% | [2] -10.4% | [3] -16.1% | [4] 10.3% | [5] -33.6% | [6] 13.3%

O=C(CC(=O)c1ccccc1)Nc1cccnc1
inactive: [1] -21.2% | [2] 8.9% | [3] -0.3% | [4] -21.2% | [5] -1.8% | [6] -6.95%

CC1(Nc2ccccc2)OC(=O)c2ccccc21 (configuration not stated)
inactive: [1] -14.2% | [2] -13.7% | [3] -15.4% | [4] -8.85% | [5] -7.4% | [6] -0.85%

CC(C)N(C(=O)c1cccc(C(=O)N(C(C)C)C(C)C)c1)C(C)C
inactive: [1] 12.7% | [2] 2.45% | [3] 0.25% | [4] 11.3% | [5] 16.9% | [6] 33.4%

CCCOC(=O)CCCCC(=O)OCCC
inactive: [1] 11.6% | [2] 17.9% | [3] -8.65% | [4] -4% | [5] 0.85% | [6] 11.9%

CCCCCCCCCCOc1ccc(OCCCCCCCCC)cc1
inactive: [1] 15.5% | [2] -15.8% | [3] 12.9% | [4] -45% | [5] -2.3% | [6] -11.9%

CCCCCCCC/C=C\CCCCCCCC(=O)OC(C)CC(=O)N(C)C (configuration not stated)
inactive: [1] -18.1% | [2] -23.4% | [3] 10.6% | [4] -6.55% | [5] -11.6% | [6] 3.95%

CC(C)C1CC(O)C(C)C(C(C)C)C1 (configuration not stated)
inactive: [1] 4.05% | [2] -17.5% | [3] -12.9% | [4] -28.2% | [5] -1.65% | [6] -20.6%

CCOC(=O)/C(=C\c1ccc(N(C)C)cc1)S(=O)(=O)C(F)(F)C(F)(F)C(F)(F)C(F)(F)F
inactive: [1] 2% | [2] 9.6% | [3] 6.1% | [4] -9.7% | [5] 4.75% | [6] 15.2%

Nc1ccc(Nc2ccc([N+](=O)[O-])cc2S(=O)(=O)O)cc1
inactive: [1] 9.1% | [2] 4% | [3] -17% | [4] -16.4% | [5] -7.65% | [6] 10.8%

O=C(COC(=O)c1ccccc1Br)c1ccc(-c2ccccc2)cc1
inactive: [1] 33.6% | [2] 20.8% | [3] 31.6% | [4] 31.4% | [5] 0.7% | [6] 23.2%

CC(C)C(=O)Nc1ccccc1
inactive: [1] 2.9% | [2] -11.9% | [3] 2.7% | [4] -25.6% | [5] -13.6% | [6] 15.6%

Nc1nc(N)nc(-c2ccccc2-c2nc(N)nc(N)n2)n1
inactive: [1] -5.65% | [2] -2.85% | [3] 3.45% | [4] -18% | [5] 14.2% | [6] 6.65%

Cc1ccnc(NC(=O)Nc2ccccc2Cl)c1
inactive: [1] 9.65% | [2] 8.15% | [3] 1.3% | [4] 3.15% | [5] 21% | [6] 12%

CC1CC(C)C2=NOS3=C2C1=NO3 (configuration not stated)
inactive: [1] 43.3% | [2] 16.6% | [3] 36.1% | [4] 21.4% | [5] 28.4% | [6] 22.9%

COc1cccc2c(SCC(=O)Nc3ccccc3-c3ccccc3NC(=O)CSc3c4ccccc4nc4c(OC)cccc34)c3ccccc3nc12
inactive: [1] -2.4% | [2] 3.35% | [3] -15.8% | [4] -36% | [5] -2% | [6] -28.8%

Cc1ccc(Cl)c(NC(=O)C(=O)C(C(=O)c2ccncc2)C2OC(=O)c3ccccc32)c1 (configuration not stated)
inactive: [1] -14.6% | [2] -26.1% | [3] -37.1% | [4] 6.45% | [5] -5.85% | [6] -17.9%

O=C(O)CCc1ccc2c(c1)CC1(Cc3ccccc3C1)C2
inactive: [1] 26.1% | [2] 41.8% | [3] 61.2% | [4] 52.6% | [5] 48.1% | [6] 64%

CCOC(=O)C1/C(=N\N=C2\c3c(nnp3N(CCOS(C)(=O)=O)CCOS(C)(=O)=O)C(C(=O)OCC)C(c3ccc(OC(C)=O)cc3)C2C(=O)OCC)c2c(nnp2N(CCOS(C)(=O)=O)CCOS(C)(=O)=O)C(C(=O)OCC)C1c1ccc(OC(C)=O)cc1 (configuration not stated)
inactive: [1] 6.75% | [2] -0.05% | [3] -3.85% | [4] 4.25% | [5] 10.3% | [6] -4.5%

CCN(CC)CCC(C(=O)O)(c1ccccc1)C1(O)CCCC1 (configuration not stated)
inactive: [1] -7.5% | [2] -13.3% | [3] -7.9% | [4] -26.8% | [5] 7.1% | [6] -25.9%

OC(c1ccccc1)(c1c2ccccc2cc2ccccc12)C1CCC1 (configuration not stated)
inactive: [1] 16.8% | [2] 20.1% | [3] 0.9% | [4] 9.75% | [5] 13% | [6] -5.65%

CCOC(=O)C(C)(C)Oc1ccc2c(-c3ccccc3)cc(=O)oc2c1
inactive: [1] -9.15% | [2] -8.4% | [3] 0.15% | [4] -13.1% | [5] -19.8% | [6] -25.6%

c1ccc(-c2c3ccccc3c(-c3ccccc3)c3ccccc23)cc1
inactive: [1] 6.2% | [2] 5.95% | [3] 6.7% | [4] -3.75% | [5] 2.4% | [6] 19.7%

COC(=O)C(NC(=O)C(CC(=O)OC(C)(C)C)NC(=O)OC(C)(C)C)C(O)c1ccccc1 (configuration not stated)
inactive: [1] -35.6% | [2] -23.9% | [3] -22.4% | [4] -0.75% | [5] -27.6% | [6] -0.85%

COc1ccc(Cc2cc(OC)c(OC)c(OC)c2)cc1O
inactive: [1] 2.2% | [2] 11.4% | [3] -16.4% | [4] -22.1% | [5] 19.9% | [6] -21.2%

O=C(NCCN1CCCCC1)c1ccc(Br)cc1
inactive: [1] -15.2% | [2] -16.4% | [3] -12.6% | [4] -6% | [5] -18.9% | [6] -47.1%

COC(=O)c1nc2c(n(C)/c1=N/C(=O)Nc1ccccc1)CCCC2
inactive: [1] 61.5% | [2] -2.9% | [3] 4.25% | [4] -7.65% | [5] 4.65% | [6] -50.6%

CCCCCC(=O)OCCN(C)C
inactive: [1] -7.15% | [2] -24.2% | [3] -4.45% | [4] 21.1% | [5] -13.5% | [6] 24.9%

COc1cc(NCc2ccc3c(c2)OCO3)c([N+](=O)[O-])cc1OC
inactive: [1] 5.15% | [2] 11.3% | [3] 6.6% | [4] -8.6% | [5] 4.3% | [6] -15.7%

CC1CCC(C(C)(C)NO)C(=O)C1 (configuration not stated)
inactive: [1] -2.8% | [2] 0% | [3] -4.8% | [4] -8.1% | [5] -2.1% | [6] 0.7%

CSc1nc(-c2ccccc2)c2c(n1)-c1ccccc1CC2
inactive: [1] -4.95% | [2] -6.1% | [3] 3.05% | [4] -2.4% | [5] 17.9% | [6] -2.35%

Cc1ccc(Nc2nc(NS(=O)(=O)c3cc(C)c(Cl)cc3S)n(C)n2)cc1
inactive: [1] -15.1% | [2] -33.5% | [3] -29.7% | [4] -7.1% | [5] -32.9% | [6] -21.8%
